# proKLK7 act: proKLK7 zymogen activators, primary screen, biochemical, fluorescence intensity | Kallikrein-7 (Homo sapiens), P49862 | purified proKLK7, EDANS-DABCYL substrate fluorescence; 100% is mature enzyme control, 0% vehicle | activation, % at 7 µM | actives 0.9% (n = 370,000) | AID 652039, 2013;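 active = activation above the mean of all tested compounds plus 3 SD, computed per campaign excluding outliers beyond control limits, cut at about 13% in these data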
# ADAM17 inh: ADAM17 inhibitors, primary screen, biochemical, QFRET; Disintegrin and metalloproteinase domain-containing protein 17 (Homo sapiens), P78536; recombinant ADAM17, EDANS/DABCYL FRET peptide cleavage; inhibition, % at 6.95 µM; actives 0.83% (n = 370,000); AID 720648, 2013;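 active = inhibition above the mean of compounds lying between control limits plus 3 SD, set per campaign, cut at about 8.5% in these data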
# Target sequence (P78536 215-824 limits assumed): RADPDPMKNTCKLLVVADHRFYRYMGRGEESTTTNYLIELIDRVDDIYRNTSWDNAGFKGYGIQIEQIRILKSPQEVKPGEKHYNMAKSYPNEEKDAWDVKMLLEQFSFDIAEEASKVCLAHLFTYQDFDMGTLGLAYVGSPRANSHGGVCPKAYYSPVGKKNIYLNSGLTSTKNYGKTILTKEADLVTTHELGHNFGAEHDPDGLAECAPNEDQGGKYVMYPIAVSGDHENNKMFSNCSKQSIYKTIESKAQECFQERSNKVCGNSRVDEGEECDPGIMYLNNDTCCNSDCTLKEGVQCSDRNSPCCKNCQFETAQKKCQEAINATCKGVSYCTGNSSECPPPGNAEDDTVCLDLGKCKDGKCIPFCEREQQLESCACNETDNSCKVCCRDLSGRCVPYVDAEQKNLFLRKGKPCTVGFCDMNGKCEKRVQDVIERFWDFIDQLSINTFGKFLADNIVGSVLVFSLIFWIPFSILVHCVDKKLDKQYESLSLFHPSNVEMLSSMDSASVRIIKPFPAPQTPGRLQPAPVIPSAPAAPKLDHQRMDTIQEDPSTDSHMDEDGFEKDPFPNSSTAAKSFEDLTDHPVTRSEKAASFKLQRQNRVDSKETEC
# Ecoli rRNA inh: reduced GFP signal of wild-type E. coli, primary screen, bacterial rRNA inhibitor project, GFP/RFP fluorescence, OD600, single point | E. coli WT GFP vs humanized-ribosome RFP mutants, 24 h; hits give low values; DMSO median 0, no signal -100 | GFP signal change (wild-type ribosome), % (concentration not given with the values) | actives 1.6% (n = 350,000);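 active = significant combined selectivity score with lowered wild-type GFP, culture density cut under 30%, mutant RFP and density less affected; inactive = any of these conditions unmet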
# ADAM10 inh: human ADAM10 inhibitors, primary screen, biochemical, QFRET, HTS; recombinant ADAM10, EDANS/DABCYL FRET peptide cleavage, 3 h; AID 720582, 2013; Disintegrin and metalloproteinase domain-containing protein 10 (Homo sapiens), O14672; actives 0.62% (n = 370,000); inhibition, % at 7 µM;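 active = inhibition above a per-campaign cutoff equal to the mean of compounds falling between control-based bounds plus 3 SD, cut at about 20% in these data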
# FGF22 binding: binders of human FGF22 protein, primary screen, FGF22 synaptogenesis inhibitor project, biophysical, thermal shift, single point; Fibroblast growth factor 22 (Homo sapiens), Q9HCT0; recombinant FGF22 thermal shift, SYPRO orange fluorescence; percent of sucrose octasulfate shift, DMSO zero; activity (Tm shift, normalised), % at 9.99 µM; actives 1.5% (n = 340,000);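 active = mean Tm shift, scaled 0 neutral to 100 positive control, at about 1.3% or above, every replicate too, limit read from the data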
# Hits are given with their value; i = inactive; nt = not tested or not shown. Compounds with a hit are over-represented: about 3.8% of the library has one in this group of screens.
SMILES,proKLK7 act,ADAM17 inh,Ecoli rRNA inh,ADAM10 inh,FGF22 binding
CN(C)Cc1nc2ccccc2c(=O)n1Cc1nc(-c2cccc([N+](=O)[O-])c2)cs1,i,i,-24,i,i
O=c1[nH]c(=O)n(-c2ccc(F)cc2)c2c1C(C(F)(F)F)(C(F)(F)F)N=C(c1ccc(F)cc1)N2,i,i,i,i,1.9
COc1ccc(-c2c[n+]3c(n2-c2c(C)n(C)n(-c4ccccc4)c2=O)CCCCC3)cc1,i,i,i,i,43
CCn1c(Cc2cccs2)nnc1SCC(=O)Nc1ccc(OCc2ccccc2)cc1,i,i,nt,i,nt
CO[C@H](CN(C)C(=O)c1ccccc1F)[C@@H](C)CN([C@H](C)CO)S(=O)(=O)c1ccc(C)cc1,nt,nt,i,nt,i
CCNC(=O)C[C@H]1CC[C@@H]2[C@H](COC[C@@H](O)CN2C(=O)Nc2c(C)noc2C)O1,nt,nt,i,nt,i
COc1ccc(-c2cc(C3CCN(c4cc(Cl)nc(N)n4)CC3)[nH]n2)cc1,i,i,nt,i,nt
CCC(=O)N1C[C@H]2[C@@H](c3ccccc31)[C@@H](CO)N2C(=O)Nc1ccccc1,nt,nt,i,nt,i
COc1ccccc1CNCC(=O)Nc1cc(S(=O)(=O)N2CCCCCC2)ccc1Cl,i,i,-31.1,i,i
C[C@H]1CN([C@@H](C)CO)C(=O)Cc2cc(NC(=O)Cc3cn(C)c4ccccc34)ccc2O[C@@H]1CN(C)S(=O)(=O)c1cccs1,nt,nt,i,nt,i
CC(C)C(=O)Nc1cc(S(=O)(=O)Nc2cccc(Cl)c2)ccc1Cl,i,i,-22.4,i,i
CO[C@@H]1CN(C)C(=O)c2ccc(NC(=O)Cc3ccccc3)cc2OC[C@@H](C)N(C(=O)c2ccccc2F)C[C@@H]1C,nt,nt,i,nt,i
COc1cc(/C=C2/SC(=S)N(CC(=O)O)C2=O)ccc1OC(=O)c1cccs1,i,i,-19,i,nt
COC(=O)C1CC(O)CN1C(=O)Nc1ccccc1 (centres undefined),i,i,i,i,43.3
Cc1cccc(N2CCN(C(=O)CCN3C(=O)C4C5C=CC(C5)C4C3=O)CC2C)c1 (centres undefined),i,i,nt,i,44
COc1ccc(C2C(C(C)=O)=C(O)C(=O)N2c2nccs2)c(OC)c1 (centres undefined),i,i,i,i,45.5
COc1ccc2nc(C)c(C(N)=O)cc2c1,i,i,i,i,i
CCN(CC)S(=O)(=O)c1ccc2oc(C(=O)NCc3ccc(F)cc3)c(C)c2c1,i,8.8,nt,22,nt
COc1ccc2c3c(n(C)c2c1)[C@H](CO)N(C(=O)Nc1ccc(F)cc1)CC31CN(Cc2cccc(F)c2)C1,nt,nt,i,nt,nt
CN(C)C(=O)c1ccc(-c2ccc([C@H]3[C@@H](CO)N4CCCCN(C(=O)C5CCC5)C[C@@H]34)cc2)cc1,nt,nt,nt,nt,i
Cc1ccc2nc(NC(=S)NC(=O)c3ccco3)sc2c1,i,i,-15.4,i,i
S=C(Nc1ccc(Oc2ccccc2)cc1)NC1CCCCCC1,i,9.5,nt,i,nt
N#C/C(=C\c1ccc(OCc2ccccc2)cc1)C(N)=O,i,i,i,i,i
CCOc1ccc(S(=O)(=O)N2CCCCC2)c(C)c1C,i,i,i,i,43.0
Clc1ccc(-c2nnc(SCc3cccc4ccccc34)n2-c2ccc(Cl)cc2)cc1,i,i,nt,i,nt
SMILES,proKLK7 act,ADAM17 inh,Ecoli rRNA inh,ADAM10 inh,FGF22 binding
COc1ccc(C2=NS(=O)(=O)N(C)C(C(=O)NC(C)c3ccccc3)=C2)cc1OC (centres undefined),i,i,i,i,i
Cc1noc(NS(=O)(=O)c2ccc(NC(=O)/C=C/c3ccccc3)cc2)c1C,i,i,i,i,1.4
CO[C@H](CN(C)C(=O)c1ccccc1F)[C@H](C)CN([C@H](C)CO)S(=O)(=O)c1ccc(C)cc1,nt,nt,i,nt,i
CN(C)c1cccc(C(=O)NNC(=S)NC2CC3CCC2C3)c1 (centres undefined),i,i,-24,i,i
CN(C)/C=C/c1oc2ccc(O)cc2c1[N+](=O)[O-],i,i,-29.8,i,i
O=C1CCCCn2cc(nn2)COC[C@@H](c2ccccc2)N1,nt,nt,i,nt,nt
CCc1c2c(nc3ccc(OC(=O)N4CCC(N5CCCCC5)CC4)cc13)-c1cc3c(c(=O)n1C2)COC(=O)[C@]3(O)CC,63,i,i,i,i
Cc1ccc[n+](Cc2ccc([N+](=O)[O-])cc2)c1,i,i,i,i,i
Fc1ccc(-c2csc3ncnc(N4CCN(Cc5ccccc5)CC4)c23)cc1,i,i,-23.1,i,i
CC(=O)Nc1cccc2c1O[C@@H](CN(C)C(=O)OC(C)(C)C)[C@@H](C)CN(C)C2=O,nt,nt,i,nt,nt
CCN(CC)S(=O)(=O)c1cccc(NC(=O)CC2CCCC2)c1,i,i,i,i,i
O=C(CNC(=O)C(c1ccccc1)c1ccccc1)N/N=C/c1ccc(O)c([N+](=O)[O-])c1,i,i,-20,i,i
CCCNC(=O)N1[C@H](CO)[C@H](c2ccc(C3=CCCC3)cc2)[C@H]1CNC(C)=O,nt,nt,i,nt,nt
COc1ccc(-n2cnnc2SCC(=O)Nc2cc(S(=O)(=O)N3CCCCC3)ccc2C)cc1,i,i,nt,i,nt
Cc1ccc2ccc(C(Nc3ccccn3)c3ccccc3)c(O)c2n1 (centres undefined),i,i,i,24.6,i
CC(=O)CCc1oc2ccccc2c1-c1ccccc1,i,i,-33.8,i,i
Fc1ccc(N2CCN(c3nc(CN4CCOCC4)nc4scc(-c5ccccc5)c34)CC2)cc1,i,i,-24.9,i,i
CNC(=O)C[C@@H]1CC[C@@H]2[C@H](COC[C@H](O)CN2C(=O)Nc2cccc(OC)c2)O1,nt,nt,i,nt,i
COc1cccc(NC(=O)CN(C)C(=O)c2cn(-c3ccccc3)nc2-c2cccnc2)c1,i,i,i,i,i
O=C(O)C[C@H]1C[C@@H]2c3cc(NC(=O)Nc4ccc(F)cc4)ccc3O[C@@H]2[C@@H](CO)O1,nt,nt,i,nt,i
CCn1ccnc1CNCc1cn(-c2cc(C)ccc2C)nc1-c1ccccc1,i,i,i,i,43
COc1ccccc1C=NNC(=O)c1ccccc1OCCOc1ccccc1,i,i,-31.1,i,i
Cc1csc2c(N3CCN(C(=S)Nc4ccc(F)cc4F)CC3)ncnc12,i,i,-26.5,i,i
Cc1ccc(C)c(CSCc2nc3ccccc3[nH]2)c1,i,i,i,i,i
C[C@@H]1CCCCO[C@@H](CN(C)C(=O)CCCN(C)C)[C@H](C)CN([C@H](C)CO)C(=O)c2cc(NC(=O)C3CCCCC3)ccc2O1,nt,nt,i,nt,i

# Screens: PubChem BioAssay, several laboratories
